# Assay results reported in PubChem BioAssay (Tox21).
# Results filed as inconclusive are left out. Where a call stands in place of a potency, no number is given. The source holds several records for some structures; these can differ, active in one and inactive in another. Active and inactive are the calls of the source. Unless noted, calls follow the shape of the dose curve; as a rule, active = well fitted curve in the direction sought with a large enough effect in the repeat runs; inconclusive = weak or mixed curves; inactive = no such curve, though single readings can be large; an effect the other way counts as inactive or inconclusive.
# Tests used:
# [1] = qHTS assay to identify small molecule antagonists of the thyroid receptor (TR) signaling pathway - cell viability counter screen (AID 743064); also: nearly all actives have a fitted effect of over 50% in size
# Outline: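 In rat pituitary GH3.TRE-Luc reporter cells co-exposed to compound and 1 nM T3 for 23.5 h, cytotoxicity was assessed with CellTiter-Fluor in the same wells, read by fluorescence.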
# [2] = qHTS assay to identify small molecule antagonists of the thyroid receptor (TR) signaling pathway (AID 743065); also: series mostly up to about 70 µM; nearly all actives have a fitted effect of over 55% in size
# Outline: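 GH3.TRE-Luc rat pituitary cells (two TREs driving luciferase) were dosed with compound, then stimulated with 1 nM T3 (final) for 23.5 h at 37 C. ONE-Glo luminescence was the read-out, with CellTiter-Fluor fluorescence as the cytotoxicity counter-screen.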
# [3] = tested on: thyroid hormone receptor (rat, GH3 cells); assay: qHTS assay to identify small molecule agonists of the thyroid receptor (TR) signaling pathway (AID 743066; calls by dose curve)
# [4] = qHTS assay to identify small molecule antagonists of the estrogen receptor alpha (ER-alpha) signaling pathway - cell viability counter screen (AID 743074; calls by dose curve; also: nearly all actives have a fitted effect of over 45% in size)
# [5] = target: Estrogen receptor (Homo sapiens) (UniProt P03372); assay: qHTS assay to identify small molecule agonists of the estrogen receptor alpha (ER-alpha) signaling pathway (AID 743075; calls by dose curve; also: potency is read from the fitted curve at half-maximal effect)
# Estrogen receptor (Homo sapiens), sequence (P03372 whole entry, looked up): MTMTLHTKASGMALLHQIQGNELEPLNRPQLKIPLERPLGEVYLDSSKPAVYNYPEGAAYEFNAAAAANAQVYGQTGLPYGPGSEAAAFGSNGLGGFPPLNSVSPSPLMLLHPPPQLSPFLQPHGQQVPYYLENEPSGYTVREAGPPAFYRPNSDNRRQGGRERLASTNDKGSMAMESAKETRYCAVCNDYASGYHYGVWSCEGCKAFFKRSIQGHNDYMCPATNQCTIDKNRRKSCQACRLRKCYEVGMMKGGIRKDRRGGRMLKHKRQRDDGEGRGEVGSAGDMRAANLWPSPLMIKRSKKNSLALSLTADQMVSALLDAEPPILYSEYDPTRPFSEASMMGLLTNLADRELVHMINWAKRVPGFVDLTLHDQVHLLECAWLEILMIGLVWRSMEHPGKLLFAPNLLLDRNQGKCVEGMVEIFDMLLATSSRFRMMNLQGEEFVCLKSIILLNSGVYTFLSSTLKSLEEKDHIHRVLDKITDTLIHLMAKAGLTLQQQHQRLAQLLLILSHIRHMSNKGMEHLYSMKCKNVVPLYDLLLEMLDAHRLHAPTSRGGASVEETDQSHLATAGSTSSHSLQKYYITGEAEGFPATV
# [6] = target: Estrogen receptor (Homo sapiens) (UniProt P03372); assay: qHTS assay to identify small molecule agonists of the estrogen receptor alpha (ER-alpha) signaling pathway using the BG1 cell line (AID 743079); also: nearly all actives have a fitted effect of over 20% in size; also: potency is read from the fitted curve at half-maximal effect
# [7] = qHTS assay to identify small molecule antagonists of the estrogen receptor alpha (ER-alpha) signaling pathway using the BG1 cell line (AID 743080; calls by dose curve;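 also: BG1 cells stimulated with 17beta-estradiol alongside compound; series mostly up to about 70 µM; nearly all actives have a fitted effect of over 25% in size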)
# Outline: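 Luminescence from a 4×ERE-luciferase reporter in BG1-Luc-4E2 cells served as read-out. Cells, pre-cultured 5 days in stripped-serum phenol-red-free medium, were exposed to compound with 17beta-estradiol co-stimulation for 21.5 h at 37 C.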
# [8] = qHTS assay to identify small molecule antagonists of the estrogen receptor alpha (ER-alpha) signaling pathway using the BG1 cell line - cell viability counter screen (AID 743081);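 also: compound given together with 17beta-estradiol as the ER stimulus; series mostly up to about 70 µM; nearly all actives have a fitted effect of over 45% in size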
# Aromatase (Homo sapiens) = Aromatase (Homo sapiens) (UniProt P11511); assay: qHTS assay to identify aromatase inhibitors (AID 743083); also: series mostly up to about 70 µM; nearly all actives have a fitted effect of over 55% in size
# Aromatase (Homo sapiens), sequence (P11511 whole entry, looked up): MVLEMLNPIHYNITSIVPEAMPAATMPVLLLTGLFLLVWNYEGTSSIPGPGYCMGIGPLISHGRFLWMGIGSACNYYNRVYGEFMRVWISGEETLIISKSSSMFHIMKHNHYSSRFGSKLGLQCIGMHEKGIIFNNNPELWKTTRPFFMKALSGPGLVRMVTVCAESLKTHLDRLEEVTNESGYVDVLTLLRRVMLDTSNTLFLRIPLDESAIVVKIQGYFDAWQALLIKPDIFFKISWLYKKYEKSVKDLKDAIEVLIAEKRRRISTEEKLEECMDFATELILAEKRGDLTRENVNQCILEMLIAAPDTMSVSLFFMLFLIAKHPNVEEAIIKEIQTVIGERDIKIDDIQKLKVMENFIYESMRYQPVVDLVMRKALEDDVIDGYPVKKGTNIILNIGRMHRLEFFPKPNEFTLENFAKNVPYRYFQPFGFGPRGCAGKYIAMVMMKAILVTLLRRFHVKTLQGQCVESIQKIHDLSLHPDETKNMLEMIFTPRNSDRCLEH
# [9] = qHTS assay to identify aromatase inhibitors - cell viability counter screen (AID 743084);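 also: cells stimulated with testosterone during compound exposure; nearly all actives have a fitted effect of over 55% in size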
# [10] = target: Aryl hydrocarbon receptor (Homo sapiens) (UniProt P35869); assay: qHTS assay to identify small molecule that activate the aryl hydrocarbon receptor (AhR) signaling pathway (AID 743085); also: nearly all actives have a fitted effect of over 15% in size; also: potency is read from the fitted curve at half-maximal effect;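 as to activation: HG2L7.5c1 human HepG2 liver cells with stably integrated DRE-driven firefly reporter; series mostly up to about 70 µM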
# Aryl hydrocarbon receptor (Homo sapiens), sequence (P35869 whole entry, looked up): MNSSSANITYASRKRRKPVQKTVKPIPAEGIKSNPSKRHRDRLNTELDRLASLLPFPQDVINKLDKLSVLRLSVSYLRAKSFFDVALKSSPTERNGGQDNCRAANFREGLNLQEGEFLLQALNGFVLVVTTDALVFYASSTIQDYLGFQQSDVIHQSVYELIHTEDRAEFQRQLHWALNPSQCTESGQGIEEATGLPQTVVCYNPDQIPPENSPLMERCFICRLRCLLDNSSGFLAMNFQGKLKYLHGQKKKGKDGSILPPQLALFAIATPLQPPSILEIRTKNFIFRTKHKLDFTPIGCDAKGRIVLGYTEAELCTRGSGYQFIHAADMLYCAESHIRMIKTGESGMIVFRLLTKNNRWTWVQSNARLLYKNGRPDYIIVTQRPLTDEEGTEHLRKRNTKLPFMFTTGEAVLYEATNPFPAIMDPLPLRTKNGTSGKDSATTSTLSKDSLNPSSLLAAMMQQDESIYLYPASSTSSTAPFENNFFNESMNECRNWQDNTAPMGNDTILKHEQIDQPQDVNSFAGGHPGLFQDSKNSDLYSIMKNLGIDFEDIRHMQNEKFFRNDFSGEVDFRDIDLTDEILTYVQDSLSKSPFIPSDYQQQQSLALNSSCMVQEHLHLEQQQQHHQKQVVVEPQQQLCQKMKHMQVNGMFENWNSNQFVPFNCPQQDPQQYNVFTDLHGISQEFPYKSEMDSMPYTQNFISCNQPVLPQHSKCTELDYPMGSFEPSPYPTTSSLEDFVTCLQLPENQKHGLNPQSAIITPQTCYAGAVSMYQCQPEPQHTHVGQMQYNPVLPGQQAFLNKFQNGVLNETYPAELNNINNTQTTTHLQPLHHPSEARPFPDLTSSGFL
# Outline: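 AhR agonist activity is inferred from enhanced light output of a DRE-controlled firefly luciferase reporter in HepG2 cells, measured with ONE-Glo following 24 h treatment at 37C.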
# [11] = qHTS assay to identify small molecule that activate the aryl hydrocarbon receptor (AhR) signaling pathway - cell viability counter screen (AID 743086);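 also: HepG2 liver cells carrying the AhR DRE luciferase reporter; series mostly up to about 70 µM; nearly all actives have a fitted effect of over 45% in size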
# Outline: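 HepG2-AhR-luc (HG2L7.5c1) cells, 4000/well, treated 24 h at 37 C with compound; viability measured as CellTiter-Fluor fluorescence after 30 min in the same wells as the luciferase read.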
# [12] = target: Peroxisome proliferator-activated receptor gamma (Homo sapiens) (UniProt P37231); assay: qHTS assay to identify small molecule agonists of the peroxisome proliferator-activated receptor gamma (PPARg) signaling pathway (AID 743094; active = well fitted activation curve with a large enough effect in the signal ratio in the repeat runs, not every such curve was filed as active; the % refers to the signal ratio)
# Peroxisome proliferator-activated receptor gamma (Homo sapiens), sequence (P37231 whole entry, looked up): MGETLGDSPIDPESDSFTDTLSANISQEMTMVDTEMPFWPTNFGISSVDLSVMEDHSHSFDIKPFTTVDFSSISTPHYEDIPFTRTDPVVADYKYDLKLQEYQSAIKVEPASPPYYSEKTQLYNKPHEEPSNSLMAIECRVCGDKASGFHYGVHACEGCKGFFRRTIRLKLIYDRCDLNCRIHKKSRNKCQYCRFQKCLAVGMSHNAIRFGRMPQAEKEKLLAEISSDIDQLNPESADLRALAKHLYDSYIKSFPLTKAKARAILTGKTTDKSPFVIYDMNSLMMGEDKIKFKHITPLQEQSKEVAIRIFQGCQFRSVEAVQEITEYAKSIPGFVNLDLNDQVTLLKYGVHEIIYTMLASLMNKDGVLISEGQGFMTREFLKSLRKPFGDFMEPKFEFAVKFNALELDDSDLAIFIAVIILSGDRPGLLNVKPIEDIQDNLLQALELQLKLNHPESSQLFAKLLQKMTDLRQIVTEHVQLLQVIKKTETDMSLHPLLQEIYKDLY
# Outline: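 Reporter activation was scored by fluorescence of cleaved LiveBLAzer B/G substrate (1 h, room temperature) in PPARg-bla HEK293H cells previously treated 17 h at 37C with DMSO-dissolved compounds.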
# [13] = target: Peroxisome proliferator-activated receptor gamma (Homo sapiens) (UniProt P37231); assay: qHTS assay to identify small molecule antagonists of the peroxisome proliferator-activated receptor gamma (PPARg) signaling pathway (AID 743191; calls by dose curve; also: series mostly up to about 63 µM; nearly all actives have a fitted effect of over 30% in size)
# Outline: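 GeneBLAzer PPARg UAS-bla HEK293H cells, 5 h post-plating, exposed to compounds 17 h at 37C. LiveBLAzer B/G FRET substrate added for 1 h at room temperature; beta-lactamase reporter read by fluorescence intensity.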
# [14] = qHTS assay to identify small molecule antagonists of the peroxisome proliferator-activated receptor gamma (PPARg) signaling pathway - cell viability counter screen (AID 743194); also: nearly all actives have a fitted effect of over 55% in size
# Outline: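 Cytotoxicity counter screen in PPARg-bla HEK293H cells, same wells as reporter assay. Compounds plus 50 nM rosiglitazone (final) for 17 h at 37 C, then viability read by CellTiter-Glo luminescence.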
# [15] = qHTS assay for small molecule agonists of the antioxidant response element (ARE) signaling pathway (AID 743202; active = well fitted activation curve with a large enough effect in the signal ratio in the repeat runs, not every such curve was filed as active; the % refers to the signal ratio)
# Outline: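 HepG2 ARE-bla cells; 16 h treatment at 37 C; FRET-based beta-lactamase fluorescence read after 2 h substrate incubation at room temperature.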
# [16] = qHTS assay for small molecule agonists of the antioxidant response element (ARE) signaling pathway - cell viability counter screen (AID 743203; calls by dose curve; also: nearly all actives have a fitted effect of over 55% in size)
# Outline: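 Viability counter screen: stably transfected ARE-bla HepG2 line, 16 hrs compound exposure at 37C/5% CO2, ATP-based CellTiter-Glo luminescence measured in the reporter wells.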
# [17] = qHTS assay for small molecule activators of the heat shock response signaling pathway - cell viability counter screen (AID 743209); also: nearly all actives have a fitted effect of over 50% in size
# Outline: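 Viability of HSE-bla HeLa cells is measured with CellTiter-Glo in the wells already used for the reporter read. Compound exposure lasts 5 h at 37 C, and luminescence is read after 30 min at room temperature.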
# [18] = qHTS assay for small molecule activators of the heat shock response signaling pathway (AID 743210; active = well fitted activation curve with a large enough effect in the signal ratio in the repeat runs, with a control signal flat, not every such curve was filed as active; the % refers to the signal ratio;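 also: HeLa cells with beta-lactamase reporter driven by heat shock elements; series mostly up to about 63 µM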)
# Outline: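 Following overnight attachment, HSE-bla HeLa cells received test compounds for 5 h at 37 C; beta-lactamase activity was then detected via FRET substrate fluorescence.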
# [19] = target: Estrogen receptor (Homo sapiens) (UniProt P03372); assay: qHTS assay to identify small molecule antagonists of the estrogen receptor alpha (ER-alpha) signaling pathway (AID 743069; active = well fitted curve in the direction sought with a large enough effect in the signal ratio in the repeat runs, not every such curve was filed as active; the % refers to the signal ratio)
# Outline: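 In this cell-based reporter format, GripTite HEK293 cells harbouring ER-alpha-UAS-bla were grown overnight with 2% charcoal-stripped FBS, dosed with DMSO-dissolved compounds, then challenged with 17beta-estradiol. After 18 hr at 37C, beta-lactamase activity was detected by FRET fluorescence.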
SMILES,Potency [1],Potency [2],outcome [3],outcome [4],Potency [5],Potency [6],outcome [7],Potency [8],outcome (Aromatase (Homo sapiens)),Potency [9],Potency [10],Potency [11],Potency [12],outcome [13],outcome [14],Potency [15],outcome [16],Potency [17],outcome [18],outcome [19]
Cc1c(C(=O)c2c[nH]n(C)c2=O)ccc(S(C)(=O)=O)c1C1=NOCC1,inactive,inactive,inactive,inactive,inactive,inactive,inactive,inactive,inactive,inactive,inactive,inactive,inactive,inactive,inactive,inactive,inactive,inactive,inactive,
CC12CCC(C1)C(C)(C)C2O (configuration not stated),inactive,inactive,inactive,inactive,inactive,inactive,,inactive,inactive,inactive,,inactive,inactive,inactive,,,,inactive,inactive,inactive
CCc1occc(=O)c1O,inactive,inactive,inactive,inactive,inactive,inactive,inactive,inactive,inactive,inactive,inactive,inactive,inactive,,inactive,,inactive,inactive,inactive,
CC1c2ccccc2CN1NC(=O)c1ccc(Cl)c(S(N)(=O)=O)c1 (configuration not stated),inactive,inactive,inactive,inactive,inactive,inactive,inactive,inactive,inactive,,,inactive,inactive,inactive,inactive,inactive,inactive,inactive,inactive,inactive
c1ccc(B(c2ccccc2)c2ccccc2)cc1,inactive,inactive,inactive,inactive,30.9 µM [activator] (active),34.3 µM (active),,inactive,inactive,inactive,30.6 µM (active),,inactive,,,,inactive,inactive,inactive,inactive
CCCC(CC)c1ccccc1 (configuration not stated),inactive,inactive,inactive,inactive,inactive,inactive,,inactive,inactive,inactive,inactive,inactive,inactive,inactive,inactive,inactive,inactive,inactive,inactive,inactive
COC(=O)c1cc(Cl)cc(Cl)c1,inactive,inactive,inactive,inactive,inactive,inactive,,inactive,inactive,inactive,inactive,inactive,inactive,inactive,,inactive,inactive,inactive,inactive,inactive
CC(=O)CC(=O)OC(C)(C)C,inactive,inactive,inactive,inactive,inactive,,,inactive,inactive,inactive,inactive,inactive,inactive,,inactive,,inactive,inactive,inactive,inactive
C[C@]12CCC(=O)C=C1CC[C@H]1[C@@H]3CC[C@](O)(C(=O)CO)[C@@]3(C)C[C@H](O)[C@@]12F,inactive,inactive,inactive,inactive,inactive,4.73 µM (active) and inactive,,inactive,inactive,inactive,inactive,inactive,inactive,,inactive,inactive,,inactive,inactive,
CC1OCCC1=O (configuration not stated),inactive,inactive,inactive,inactive,inactive,inactive,,inactive,inactive,inactive,inactive,inactive,,,inactive,inactive,,inactive,inactive,inactive
CC1CCc2c(N3CCC(O)CC3)c(F)cc3c(=O)c(C(=O)O)cn1c23 (configuration not stated),inactive,inactive,inactive,inactive,inactive,inactive,inactive,inactive,inactive,inactive,inactive,inactive,inactive,,inactive,,inactive,inactive,inactive,
CC1=NN(c2ccc(S(=O)(=O)O)cc2)C(=O)C1,inactive,inactive,inactive,inactive,,,,inactive,inactive,inactive,inactive,inactive,inactive,inactive,inactive,inactive,inactive,inactive,inactive,
O=NN(CCCl)C(=O)NC1CCCCC1,inactive,inactive,inactive,inactive,,,,inactive,inactive,inactive,inactive,inactive,inactive,,inactive,inactive,inactive,inactive,inactive,
